Experimental data taken from PubChem BioAssay AID1497 (Sanford-Burnham Center for Chemical Genomics, 2009).
Hit rate of the full screen: of about 93,000 compounds, about 500 (0.54%) were called active. Shown is part of a subset that was picked to be rich in actives. Unmarked numbers belong to inactive results.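 The calls were made as follows: active = primary inhibition of 50% or more at 10 µM, then 40% or more on retest; inactive = the rest.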

Biological target: Integrin beta-2 (Homo sapiens) + Integrin alpha-M (Homo sapiens) (UniProt P05107+P11215)
Sequence (P05107 whole entry, looked up, other chains not shown): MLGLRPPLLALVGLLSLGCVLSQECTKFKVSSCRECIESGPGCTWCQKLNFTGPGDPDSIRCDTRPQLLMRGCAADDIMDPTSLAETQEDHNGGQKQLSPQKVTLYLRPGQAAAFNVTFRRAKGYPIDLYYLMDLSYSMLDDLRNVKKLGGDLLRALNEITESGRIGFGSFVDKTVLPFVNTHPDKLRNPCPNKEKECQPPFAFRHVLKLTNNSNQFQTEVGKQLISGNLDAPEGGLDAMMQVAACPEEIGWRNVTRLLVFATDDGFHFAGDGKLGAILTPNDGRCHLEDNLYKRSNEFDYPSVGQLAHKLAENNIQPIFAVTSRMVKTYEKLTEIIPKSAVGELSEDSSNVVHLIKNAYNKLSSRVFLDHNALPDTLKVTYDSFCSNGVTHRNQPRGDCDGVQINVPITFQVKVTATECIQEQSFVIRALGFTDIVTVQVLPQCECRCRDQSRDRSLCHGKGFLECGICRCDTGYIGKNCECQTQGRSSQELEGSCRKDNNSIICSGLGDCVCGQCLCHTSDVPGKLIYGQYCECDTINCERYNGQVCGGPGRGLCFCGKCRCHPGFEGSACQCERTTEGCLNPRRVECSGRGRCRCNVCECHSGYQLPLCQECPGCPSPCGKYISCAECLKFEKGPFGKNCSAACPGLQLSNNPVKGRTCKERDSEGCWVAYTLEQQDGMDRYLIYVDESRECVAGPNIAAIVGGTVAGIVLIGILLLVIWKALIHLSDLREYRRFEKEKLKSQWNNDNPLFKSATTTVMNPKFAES
Experiment: antagonists of integrin CD11b/CD18-fibrinogen binding – K562 cells, luminescence, primary screen (AID 1497)
Conditions: K562 CD11b/CD18 adhesion to fibrinogen, ATPlite luminescence; at 10 µM; stronger effect = higher value; Mn2+ added to activate the integrin

SMILES	inhibition
CN(C)S(=O)(=O)c1cccc(NC(=S)N/N=C/C(=O)c2ccccc2)c1	14%
CCOc1ccc(/C=N/OCC(=O)NCc2cccs2)cc1	9%
N#C/C(=C/c1cccc([N+](=O)[O-])c1)c1nnc2n1CCCCC2	2.5%
Cc1nn(CCOc2ccccc2)c(=O)n1-c1ccccc1F	-0.4%
Cc1nc(NC(=O)c2cccc(Cl)c2)sc1-c1csc(Nc2cccc(Cl)c2)n1	-4%
N#CCOc1ccc(C2=NO[C@@H]3[C@@H]4C[C@@H]([C@H]5C(=O)N(c6ccc7c(c6)OCO7)C(=O)[C@@H]45)[C@H]23)cc1	-2%
COc1cc2c3c(c1)/C(=C1/SC(=S)NC1=O)C(=O)N3C(C)(C)C=C2C	92.6%
CCc1c(C)sc(NC(=O)c2ccc(Br)o2)c1C(=O)OC	6.5%
Cc1c(NS(=O)(=O)c2ccc(NC3CCCC3)c([N+](=O)[O-])c2)c(=O)n(-c2ccccc2)n1C	1%
Cc1nc(C)c(-c2csc(NCCc3ccccc3)n2)s1	89.8% (active)
COCCn1c(=NC(=O)c2ccccc2[N+](=O)[O-])sc2cc(S(C)(=O)=O)ccc21	25.4%
Cc1ccc(C)c(NC(CC(=O)c2ccccc2)C(=O)OCC(=O)c2cccs2)c1 (stereo not drawn)	2.1%
COC(=O)Cc1ccc(NC(=S)NCc2ccccc2)cc1	0.4%
Cc1ccc(-n2ncc3c(N4CCN(c5ccc(F)cc5)CC4)ncnc32)c(C)c1	39.7%
CCN(C(=O)COC(=O)c1c(NC(C)=O)sc(C)c1C)C1CCS(=O)(=O)C1 (stereo not drawn)	25.9%
Cc1ccc(C2CC(=O)NC(SCC(=O)OCc3ccccc3)=C2C#N)o1 (stereo not drawn)	29.9%
CCOC(=O)c1cnc2ccc(F)cc2c1Nc1ccc2c(c1)OCCO2	2.6%
COc1ccc(NC(=O)CC2C(=O)OCC3CCCCN32)cc1Cl (stereo not drawn)	-8.3%
CCOCCCNC(=O)C(=O)NCCCOCC	-3%
COC(=O)c1ccccc1NC(=O)c1ccccc1NS(C)(=O)=O	-14.9%
CC(C)C(=O)Nc1cccc(NC(=O)c2ccc([N+](=O)[O-])cc2Cl)c1	-3.1%
CC(C)(C)n1nnnc1C(c1ccc(F)cc1)N1CCN(Cc2ccc3c(c2)OCO3)CC1 (stereo not drawn)	-11.6%
CCOc1cc(CNCc2ccccn2)ccc1OCC(=O)NC(C)(C)C	7.5%
CCN(c1ccc(NC(=O)COC(=O)CCc2nc3ccccc3n2-c2ccccc2)cc1)C(C)C	15.2%

SMILES	inhibition
Cc1nnc(NC(=O)Nc2ccc(Cl)c(Cl)c2)s1	37%
Oc1c(Br)cccc1/C=N/Nc1c(F)c(F)c(F)c(F)c1F	99.8%
CCOc1ccc(S(=O)(=O)N/N=C(\C)c2ccc(Cl)c(Cl)c2Cl)cc1	8.2%
CCc1c(C)sc(NC(=O)/C=C/c2ccc3c(c2)OCO3)c1C(=O)OC	-6.4%
COc1ccc(C(=O)Nc2ccccc2C(=O)N/N=C/c2ccc(O)c(OC)c2)cc1	106%
CCCc1c(C)nc2c(Br)cccc2c1Cl	13.2%
CCCN(CC1COc2ccccc2O1)C(=S)Nc1ccc(C)cc1 (stereo not drawn)	9.6%
Cn1c(CN2CCOCC2)nc2cc(NC(=O)c3ccc(Cl)cc3)ccc21	87.2% (active)
O=C(CC(O)(C(F)(F)F)C(F)(F)F)Nc1ccc(Cl)c(Cl)c1	89.5% (active)
CCC(=O)Nc1ccc2c(c1)nc(CCN1CCN(C)CC1)n2C	3.3%
Fc1ccc2[nH]c3c(N4CCN(Cc5ccc6c(c5)OCO6)CC4)ncnc3c2c1	103% (active)
Cc1cc2ncn(CCCCOc3ccccc3)c2cc1C	63.9% (active)
C/C(=N\NC(=O)CCn1nc(C)cc1C)C(C)(C)C	1%
Cc1cccc(CC(=O)N2CCN=C2SCc2ccc([N+](=O)[O-])cc2)c1	-1.1%
FC(F)Oc1ccccc1NC(=S)Nc1cccc(Cl)c1Cl	64.3%
Cc1nc(CNS(=O)(=O)c2ccc(Oc3ccccc3)cc2)cs1	91.7% (active)
CC(=O)N1CCN(CC(=O)Nc2ccc(SC(F)F)cc2)CC1	-3.7%
CC(C)(C)OC(=O)N/N=C/c1ccc(C(=O)O)cc1	-1.8%
CCOC(=O)CSC1=C(C#N)C(c2ccco2)C(C(=O)OCc2ccccc2)=C(C)N1 (stereo not drawn)	34.5%
COC(=O)c1ccc(NC(=O)c2ccccc2NS(=O)(=O)c2ccccc2)cc1	102% (active)
COC(=O)c1c(C)oc2ccc(N(C(=O)Oc3ccccc3)S(=O)(=O)c3ccccc3)cc12	2.5%
CC(C)(C)NC(=O)COC(=O)c1cc(Br)ccc1Cl	12.8%
O=C(Cc1ccc(-c2ccccc2)cc1)NC(c1ccccc1)c1ccccc1	-18.2%
Cc1ccc(NC(=O)CC2C(=O)N(Cc3ccccc3)C(=S)N2NC(=O)c2cccc(F)c2)c(C)c1 (stereo not drawn)	1.5%

SMILES	inhibition
CCN(/N=C/c1ccc(N(C)C)cc1)c1nc2ccccc2[nH]1	15%
O=C(COC(=O)c1ccc(Cl)nc1)NCc1ccc2c(c1)OCO2	4.3%
CCCn1c(N)c(C(=O)CSc2nnc(-c3cccnc3)n2-c2ccc(C)cc2C)c(=O)[nH]c1=O	-8.1%
Cc1c(C(=O)NCCN2C(=O)S/C(=C\c3cccs3)C2=O)cccc1[N+](=O)[O-]	7%
Cc1ccc(-n2nc3cc(Cl)c(NC(=O)c4ccco4)cc3n2)cc1	3.9%
O=C(CN1CCN(c2ccccn2)CC1)N1CCc2ccccc21	5.5%
CCOc1ccc(NC(=O)COc2ccc(C(=O)NC3CCCc4ccccc43)cc2OC)cc1 (stereo not drawn)	1.8%
Cc1nnc(NC(=O)Cn2c(=O)sc3ccccc32)s1	-2.7%
CC(C)N1C(=O)N(c2ccccc2)C(C)(O)CC1(C)C (stereo not drawn)	-10.1%
Cc1cccc(-n2c(C)cc(/C=N\NC(=O)c3cccs3)c2C)c1	37.3%
O=C(Nc1nnc(C2COc3ccccc3O2)o1)c1ccc(F)cc1 (stereo not drawn)	-27.3%
C=CCNC(=S)NNC(=O)COc1c(Cl)cc(Cl)cc1Cl	-6.9%
O=C(N/N=C/c1cccc([N+](=O)[O-])c1)C1CC(=O)N(c2ccc(Br)cc2)C1 (stereo not drawn)	-4.8%
COc1ccc(NC(=O)c2ccc(OC)cc2)cc1	-5.7%
CCCOc1cc(C)c(S(=O)(=O)n2nnc3ccccc32)cc1C	2.3%
CCCCC1N2CC3([N+](=O)[O-])CN1CC([N+](=O)[O-])(C2)C3(C)C (stereo not drawn)	-3.2%
Cc1cc(C)c(NC(=O)c2oc3ccccc3c2COc2ccccc2)c(C)c1	-5.4%
CCOC(=O)c1sc(NC(=O)CSc2ncccn2)c(C#N)c1C	-4.4%
Cc1nc2c(-c3ccccc3)c(C)[nH]n2c(=O)c1Cl	-1.6%
Cc1nn(-c2ccccc2)c(Cl)c1/C=C/C(=O)c1ccc(O)cc1	25.9%
CCN1CCCC1CNc1ncnc2c1[nH]c1ccc(F)cc12 (stereo not drawn)	-18.1%
Cc1c(Cl)cccc1NC(=O)Nc1ccc(C(=O)N2CCCC2)cc1	9.6%
Cc1ccc(S(=O)(=O)NCc2csc(C)n2)c(C)c1	-9%
O=C(CSc1ccc2nnc(-c3ccccc3)n2n1)N1CCCc2ccccc21	29.7%

SMILES	inhibition
N/C(=N\OC(=O)Nc1ccc(Cl)c(Cl)c1)c1ncc(C(F)(F)F)cc1Cl	-4.4%
Cc1ccc(-n2c(C)cc(C(=O)CSc3nnc4ccccn34)c2C)cc1	23.4%
Cc1ccc(NC(=S)N2CCN(c3ncccn3)CC2)cc1C	-4.4%
CCCCCCCCC(=O)NCCOc1ccccc1	2.8%
COc1ccc(C(=O)Nc2ccccc2C(=O)N/N=C/c2ccccc2OC)cc1	65.1% (active)
O=C(NNC(=S)Nc1ccc(Br)cc1Cl)c1ccco1	89.9% (active)
CCOC(=O)CSC1=C(C#N)C(c2sccc2C)CC(=O)N1 (stereo not drawn)	56.1% (active)
Cc1[nH]n(-c2cccc(Cl)c2)c(=O)c1-c1ccc(Cl)cc1	94.7% (active)
N#C/C=C\Oc1ccc(Cl)cc1N	51.7% (active)
Cc1cc2oc(=O)cc(CN3CCN(S(=O)(=O)c4cccs4)CC3)c2cc1C(C)C	22.2%
COc1ccc(CCNC(=O)CCn2c(=O)oc3ccccc32)cc1OC	-58.2%
COc1ccc(-c2csc(NC(=O)CCCc3cccs3)n2)cc1	6.2%
Cc1[nH]n(-c2cccc(Cl)c2)c(=O)c1/C=N/n1c(C)nc2ccccc2c1=O	16.1%
O=C(NCC1CCCO1)/C(=C/c1ccc(Cl)cc1)NC(=O)c1ccccc1 (stereo not drawn)	2.4%
Cc1c(C(=O)OC(C)C)sc(NC(=O)c2cccnc2)c1C#N	86% (active)
COc1ccc(C2Nc3ccccc3C(=O)N2c2ccc(F)cc2)cc1Cn1nnc2ccccc21 (stereo not drawn)	12.2%
CC(=C/c1ccccc1)/C=N/NC(=O)c1cc(C)oc1C	4.2%
CC(=O)Nc1ccc(S(=O)(=O)Nc2nc(-c3ccc(C(C)(C)C)cc3)cs2)cc1	0.9%
CCOc1ccc(NC(=O)c2ccccc2NS(C)(=O)=O)cc1	-19.4%
CN(C(=O)c1c(Cl)cnn1C)C12CC3CC(CC(C3)C1)C2	-23%
C/C(=N\NS(=O)(=O)c1ccc(Cl)cc1)c1ccc(NC(=O)c2ccco2)cc1	-3.6%
